Myeloid diff MLP – induction of myeloid progenitor differentiation, primary screen, cell-based, flow cytometry, MLPCN library. ER-HoxA9 myeloid progenitors, lysozyme-GFP differentiation. calls only at 10 µM. 360,000 compounds, 1% hits;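 active means normalized GFP-positive differentiation at or above the plate's own cutoff, the solvent-only control mean plus 3 SD; inconclusive means no clear call, values can overlap the other calls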;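 further: cells exposed to compound for four days before flow analysis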
ABCB6 inh MLPCN – ABCB6 transporter inhibitors, primary screen, K562-ABCB6 cells, flow cytometry, MLPCN library | K562-ABCB6 porphyrin accumulation, 1 h; active compounds read low | fluorescence ratio to DMSO, % at 10 µM | 360,000 compounds, 0.19% hits | AID 602162, 2011;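 active means fluorescence ratio to DMSO below 75%, the collection mean minus 3 SD; inconclusive means too few cells collected in the well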;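 further: signal is porphyrin accumulated inside mitochondria; 100% equals median channel fluorescence of DMSO control wells; lower ratio means ABCB6 inhibition with less porphyrin fluorescence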
Target sequence (Q9NP58 whole entry, looked up): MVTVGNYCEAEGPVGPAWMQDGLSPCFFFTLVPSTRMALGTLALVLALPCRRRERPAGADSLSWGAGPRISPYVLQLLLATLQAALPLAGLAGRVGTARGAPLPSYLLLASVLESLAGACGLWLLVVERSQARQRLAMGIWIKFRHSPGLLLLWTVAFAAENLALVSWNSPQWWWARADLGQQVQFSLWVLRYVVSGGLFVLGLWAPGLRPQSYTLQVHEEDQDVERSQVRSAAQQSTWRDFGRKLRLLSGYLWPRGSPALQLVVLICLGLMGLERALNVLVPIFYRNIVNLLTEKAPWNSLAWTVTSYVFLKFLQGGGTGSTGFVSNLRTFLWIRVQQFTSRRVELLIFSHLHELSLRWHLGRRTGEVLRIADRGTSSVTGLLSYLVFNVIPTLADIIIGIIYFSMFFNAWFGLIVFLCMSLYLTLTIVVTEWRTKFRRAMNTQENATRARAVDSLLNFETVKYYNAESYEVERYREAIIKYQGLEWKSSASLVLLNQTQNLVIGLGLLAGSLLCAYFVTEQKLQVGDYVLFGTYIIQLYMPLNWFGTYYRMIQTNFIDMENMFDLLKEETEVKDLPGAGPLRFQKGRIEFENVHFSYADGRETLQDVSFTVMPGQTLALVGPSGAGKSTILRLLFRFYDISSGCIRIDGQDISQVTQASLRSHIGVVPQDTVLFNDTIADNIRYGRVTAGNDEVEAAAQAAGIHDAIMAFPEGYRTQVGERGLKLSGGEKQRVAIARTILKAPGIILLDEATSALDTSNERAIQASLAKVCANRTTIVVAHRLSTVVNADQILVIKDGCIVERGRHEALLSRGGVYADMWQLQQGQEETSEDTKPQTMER
Exocytosis inh – LAMP-1 surface exposure blockers, TALL-104 cells – cell-based, flow cytometry, MLPCN library, primary screen; TALL-104 LAMP-1 surface exposure; cells stimulated with thapsigargin and PMA; 360,000 compounds, 0.66% hits; inhibition, % at 10 µM; AID 651702, 2012;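 active means inhibition above about 55%, limit read from the data; inconclusive means no clear call, values can overlap the other calls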
Myeloid diff CP1 – inducers of myeloid progenitor differentiation, confirmation, cell-based, GFP/Mac1 flow cytometry, cherry pick 01. shares compounds with Myeloid diff MLP. calls only. ER-HoxA9 myeloid progenitors, GFP/Mac1 double-positive flow. 2,300 compounds, 2% hits. AID 651706, 2012;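 active means share of green or green-and-red cells above 9 and 9% in run 1 or 4 and 3% in run 2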
GFP autofluor – counter-screen for myeloid differentiation promoters: compound fluorescence; ER-HoxA9 myeloid progenitors, no estrogen, GFP autofluorescence flow cytometry; vehicle wells 0%, positive control 100%; fluorescence response, % (concentration not given with the values); shares compounds with Myeloid diff MLP; 2,300 compounds, 7.4% hits;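 active means over 5% cells positive for green fluorescent reporter, or over 2% positive for both it and APC stain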;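 further: range taken on the double positive population between DMSO and positive control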
Active calls of the source: *; i = inactive; ? = inconclusive; . = no result shown; + = active, no number. An excerpt weighted towards active compounds, which were near 1.8% of everything screened.

SMILES	Myeloid diff MLP	ABCB6 inh MLPCN	Exocytosis inh	Myeloid diff CP1	GFP autofluor
CCOC(=O)c1ccc(S(=O)(=O)N2CCC(N3CCCCC3)CC2)cc1	i	97	-6	.	.
Cc1ccc(Cl)cc1NC(=O)CN1C(=O)NC(C)(C2CC2)C1=O (stereo unspecified)	i	100	2	.	.
Cn1cc(Br)cc2nc(C(F)(F)F)nc1-2	+	100	0	i	0
CSc1cccc(NC(=O)c2ccc(Cl)nc2)c1	i	103	-3	i	0
CCc1nn(CC(=O)NCCCN(Cc2ccccc2)C(C)C)c(=O)c2cc3sccc3n12	+	99	-6	i	0
CC(=O)NS(=O)(=O)c1ccc(NS(=O)(=O)c2ccc3ccccc3c2)cc1	i	95	-3	.	.
O=C(NCCCN1CCCC1=O)C1CCN(S(=O)(=O)c2cccc(C(F)(F)F)c2)CC1	i	103	0	.	.
COc1ccccc1NS(=O)(=O)c1ccccc1C#N	i	104	-1	i	0
Cc1ccc(C(=O)OCC(=O)NCc2ccc3c(c2)OCO3)o1	i	99	-33	.	.
COc1ccc(/C=C/C(O)=C2/C(=O)N(C)C3(C)CC2c2ccccc2O3)cc1 (stereo unspecified)	+	91	16	+	0
CC(=O)NCC(=O)NC1CC(C)(C)Cc2c1cnn2-c1ccccc1 (stereo unspecified)	i	103	1	.	.
CC(=O)Nc1ccc(N=NN2CCOCC2)cc1	i	111	-4	i	0
Cc1ccc(-c2csc(NC(=O)c3c(C)noc3C)n2)cc1	+	99	-15	i	0
CNC(=O)c1ccc(-n2cccn2)nc1	i	101	5	.	.
CC(=O)c1ccc(OC(C)C(=O)NCC2(N3CCOCC3)CCCCC2)cc1 (stereo unspecified)	i	101	5	.	.
Cc1ccc(OCC(=O)Nc2ccc3c(c2)nc2n3CCOC2)cc1	i	97	-1	.	.
CCc1nc2ccc(C(=O)Nc3cc(-c4ccccc4)ccc3OC)cn2c1N(C)Cc1nccs1	+	98	20	i	0
COc1ccc(-c2csc(NC(=O)c3c(C)noc3C)n2)cc1	i	95	0	.	.
COc1ccc(CNC(=O)c2cc(C3CC3)nc3c2cnn3C(C)C)cc1	i	100	1	.	.
CS(=O)(=O)c1nc(S(=O)(=O)c2ccc(Cl)cc2)c(N2CCOCC2)s1	i	93	1	i	0
O=[N+]([O-])c1cc(-c2ccc(C(=S)N3CCOCC3)o2)ccc1Cl	+	102	35	i	0
Cc1ccc(S(=O)(=O)n2c(N)nc3cc(C)c(C)cc32)cc1	i	101	19	.	.
CCCCCNC(=O)c1[nH]c(C(F)(F)F)nc1-c1ccccc1	i	98	5	.	.
OC(c1ccc(F)c(F)c1)c1nc(-c2cccc(C(F)(F)F)c2)cs1 (stereo unspecified)	i	92	4	.	.
O=C(NCn1cnccc1=O)c1ccccc1	i	105	0	.	.
SMILES	Myeloid diff MLP	ABCB6 inh MLPCN	Exocytosis inh	Myeloid diff CP1	GFP autofluor
CCOC(=O)C1(CCc2ccccc2)CCN(C(=O)c2cnc(C)cn2)CC1	i	98	-3	.	.
COc1ccc(OC)c(-c2csc(NC(=O)Cc3ccccc3F)n2)c1	i	96	50	.	.
CCC(C)NCCCOc1ccc(C)cc1OC (stereo unspecified)	i	93	-1	.	.
O=C(CC(c1ccc(F)cc1)c1ccco1)N1CCCC1 (stereo unspecified)	i	104	-4	.	.
O=C1N=C(N2CCN(Cc3ccccc3)CC2)S/C1=C/c1cccs1	+	100	-1	i	0
Cc1cccc(NC(=S)NC2CCCC2)c1	i	97	-6	.	.
COc1cc(S(=O)(=O)NC2CCCCC2)ccc1F	i	108	2	.	.
COc1ccc(NC(=O)c2cccnc2)c(OC)c1	+	96	-3	i	0
CCOc1ccc(C(C)=O)cc1CC(C(N)=O)C(N)=O	+	107	0	i	0
CCOc1ccc(C(=O)Nc2sc3c(c2C(=O)OC)CC(C)(C)NC3(C)C)cc1	?	96	21	.	.
